Assay [1] deals with Lysosomal acid glucosylceramidase (Homo sapiens) (UniProt P04062). As to the kind of experiment: Glucocerebrosidase-p2 (AID 348; in the data active means potency below about 10 µM; further: potency means the concentration at half of the fitted maximal effect). The settings on record: purified GBA, blue fluorogenic substrate, 40 min. The gist of the method:
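Compounds titrated from 0.6 nM upwards against 0.2 nM enzyme in pH 5.9 citric acid/KH2PO4, taurocholate, tween-20; blue fluorogenic substrate 80 uM, 40 min room temperature, stopped and read Ex 365/Em 440 for AC50.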

Assay [2] can be described thus: AP1 Signaling Pathway (AID 357).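 Further: ME-180 reporter cells stimulated with EGF at its EC50 level; on the % scale 0 is the no-effect control and ±100 the full control effect.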 The settings on record: ME-180 AP-1-bla reporter, EGF-induced, beta-lactamase ratio, 5 h; at 7.69 µM (top of the series) unless noted. In a few lines: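 In this screen, ME-180 cells in Opti-MEM with 0.5% dialyzed FBS received EC50 EGF and compound titrations for 5 h. AP-1 reporter beta-lactamase was detected via CCF4 ratio, giving AC50 for positive and negative modulators.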

Assay [3] in a line: Stat Signaling Pathway (AID 446).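 Further: ME-180 cervical cancer cells given 40 pM IL-6 alongside compound; SIE-controlled beta-lactamase reporter measured as 460/530 nm FRET emission ratio; on the % scale 0 is the no-effect control and ±100 the full control effect.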 Particulars: ME-180 (cervical carcinoma) SIE beta-lactamase reporter, IL-6 stimulated, 5 h; at 7.69 µM (top of the series) unless noted. The gist of the method:
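ME-180 cells carrying a SIE-driven beta-lactamase reporter are stimulated with 40 pM IL-6 for 5 h at 37C in the presence of compound. The 460/530 nm FRET substrate ratio is read after 2.5 h at RT. Data are normalised to 300 pM IL-6 and to 125 nM JAK inhibitor controls.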

Assay [4] addresses Glucocorticoid receptor (Homo sapiens) (UniProt P04150). In words: GR-GFP Redistribution (AID 450;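 active means compounds whose dose series gives a full or clear partial fitted curve of increased nuclear translocation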; further: potency means the concentration at half of the fitted maximal effect). The settings on record: U2OS GR-GFP nuclear translocation, laser cytometry, 2 h.
Assay [5] has the same target. As to the kind of experiment: GR-EFC Redistribution (AID 451; calls by dose curve; further: potency means the concentration at half of the fitted maximal effect). The settings on record: CHO-K1 GR-EFC translocation, beta-gal luminescence, 2 h. In a few lines: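 CHO-K1 cells stably expressing nuclear-localized β-gal enzyme acceptor and GR fused C-terminally to the enzyme donor fragment; ligand-driven nuclear translocation restores β-gal by complementation. Compounds titrated up to 46 uM final, 2 h at 37 °C; luminescence read.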

In assay [6] the target is Mitogen-activated protein kinase 10 (Mus musculus) (UniProt Q61831). As to the kind of experiment: JNK3 AlphaScreen Assay (AID 530).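 Further: kinase came from lysate of stimulated human HepG2 cells; signal reports phosphorylation of biotinylated GST-cJun 1-79 at Ser73 with 10 µM ATP; on the % scale 0 is the no-effect control and ±100 the full control effect.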 Particulars: JNK3 lysate, c-Jun phosphorylation; series mostly up to 11.4 µM. In a few lines:
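Inhibitors reduce antibody binding to phosphorylated biotin-cJun, lowering AlphaScreen luminescence. Lysates from HepG2 cells pre-activated by IL-1beta plus TNF-alpha supplied JNK3; compounds were titrated.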
(In general: Alpha assays give light when donor and acceptor beads are brought close together.)

The target in assay [7] is 3',5'-cyclic-AMP phosphodiesterase 4B (Homo sapiens) (UniProt Q07343). In words: qHTS Assay for Inhibitors of PDE-IV (AID 607; active means well fitted activation curve with a large enough effect in the main read-out, with a control signal flat, not every such curve was filed as active; further: % of control where 0% means no effect). The settings on record: HEK293 ACTOne CNG channel cells, membrane potential fluorescence; series mostly up to 22.9 µM. In a few lines:
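HEK293 ACTOne cells with CNG channel (1000/well), endogenous PDE4; membrane potential dye, compounds up to 22.9 uM final. Fluorescence Ex 535/Em 590; RO 20-1724 (100 uM final) as reference.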
Background: qHTS replaces the single test concentration by a dilution series.

For assay [8], the target named is Cytochrome P450 1A2 (Homo sapiens) (UniProt P05177). In words: p450-cyp1a2 (AID 410; calls by dose curve; further: potency means the concentration at half of the fitted maximal effect;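 on activity change, negative = inhibition: -100% = full effect of reference inhibitor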). Particulars: recombinant CYP1A2, luciferin-ME demethylation, luminescence; series mostly up to 11.4 µM. In a few lines:
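Luminescent readout of luciferin formed from Luciferin-ME by human CYP1A2; data normalized against complete inhibition by 57 uM furafylline. Enzyme 20nM, substrate 100uM at Km, 100mM KPO4 buffer, 60 min reaction at room temperature.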

The nature of assay [9]: NFAT Signaling Pathway (AID 444).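 Further: carbachol stimulus at about its EC50 of 1 µM final; on the % scale 0 is the no-effect control and ±100 the full control effect.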 The settings on record: Jurkat NFAT-bla M1, carbachol, beta-lactamase ratio, 5 h; at 7.69 µM (top of the series) unless noted. The gist of the method: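 Jurkat cells carrying an NFAT-driven β-lactamase reporter and co-transfected muscarinic M1 receptor were treated with compound plus carbachol (1 uM final, an EC50 level) for 5 h at 37 °C. CCF4 loading followed for 1 h at RT; 460/530 nm ratio gave %activity.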

The target in assay [10] is Cytochrome P450 2C19 (Homo sapiens) (UniProt P33261). As to the kind of experiment: qHTS Assay for Inhibitors and Substrates of Cytochrome P450 2C19 (AID 899; active means well fitted inhibition curve with a large enough effect; further: potency means the concentration at half of the fitted maximal effect; nearly all actives have a fitted effect of over 60% in size). The settings on record: recombinant CYP2C19, luciferin-H EGE luminescence; series mostly up to 11.4 µM. In a few lines:
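In 50mM KPO4, the reaction held 5nM enzyme and KM-level (10uM) Luciferin-H EGE; it ran 60 min at 37C after NADPH regeneration and a 10 min compound preincubation. Luminescence values were scaled to 57uM ketoconazole as complete inhibition.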

The structures appear in SMILES notation. A number with no mark means an inactive call. Inconclusive results are not listed. Calls of active or inactive are those of the source. Unless noted, the call rests on the fitted dose curve; in most records, active means well fitted curve in either direction with a large enough effect (not every such curve was filed as active); inconclusive means small, poorly fitted or top-dose-only effect, or another doubt; inactive means flat fitted curve, though single readings scatter.

Sequence of Lysosomal acid glucosylceramidase (Homo sapiens) (P04062 whole entry, looked up): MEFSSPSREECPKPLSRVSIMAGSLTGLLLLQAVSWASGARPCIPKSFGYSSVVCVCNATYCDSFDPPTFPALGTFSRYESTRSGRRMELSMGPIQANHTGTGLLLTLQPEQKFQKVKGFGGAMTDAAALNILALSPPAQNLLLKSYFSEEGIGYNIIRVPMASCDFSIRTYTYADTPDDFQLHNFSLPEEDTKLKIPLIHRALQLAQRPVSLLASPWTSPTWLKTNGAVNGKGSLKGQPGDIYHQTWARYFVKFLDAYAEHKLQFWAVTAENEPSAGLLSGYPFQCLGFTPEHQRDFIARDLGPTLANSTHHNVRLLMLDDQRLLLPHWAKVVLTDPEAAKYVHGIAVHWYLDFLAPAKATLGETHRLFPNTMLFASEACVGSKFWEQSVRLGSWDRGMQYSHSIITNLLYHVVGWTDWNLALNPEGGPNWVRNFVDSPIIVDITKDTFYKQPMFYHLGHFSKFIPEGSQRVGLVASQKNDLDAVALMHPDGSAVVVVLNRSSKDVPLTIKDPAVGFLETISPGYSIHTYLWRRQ
Sequence of 3',5'-cyclic-AMP phosphodiesterase 4B (Homo sapiens) (Q07343 whole entry, looked up): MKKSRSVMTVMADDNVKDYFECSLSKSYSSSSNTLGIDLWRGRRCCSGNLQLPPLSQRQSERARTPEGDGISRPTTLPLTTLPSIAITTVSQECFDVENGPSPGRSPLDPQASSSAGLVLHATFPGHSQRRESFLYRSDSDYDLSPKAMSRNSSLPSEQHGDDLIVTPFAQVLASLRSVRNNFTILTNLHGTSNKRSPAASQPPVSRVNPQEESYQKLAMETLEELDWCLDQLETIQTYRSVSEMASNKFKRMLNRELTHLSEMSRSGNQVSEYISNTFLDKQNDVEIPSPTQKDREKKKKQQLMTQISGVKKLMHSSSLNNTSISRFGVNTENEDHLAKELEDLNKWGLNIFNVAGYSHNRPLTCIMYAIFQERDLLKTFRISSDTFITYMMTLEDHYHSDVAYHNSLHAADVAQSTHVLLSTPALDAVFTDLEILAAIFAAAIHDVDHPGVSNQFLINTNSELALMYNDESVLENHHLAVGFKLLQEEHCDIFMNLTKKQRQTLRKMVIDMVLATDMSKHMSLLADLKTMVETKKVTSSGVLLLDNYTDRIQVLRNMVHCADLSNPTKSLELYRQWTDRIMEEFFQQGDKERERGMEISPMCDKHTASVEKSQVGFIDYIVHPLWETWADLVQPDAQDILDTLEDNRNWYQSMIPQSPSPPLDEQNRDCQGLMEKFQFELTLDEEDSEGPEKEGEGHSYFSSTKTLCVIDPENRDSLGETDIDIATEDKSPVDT
Sequence of Glucocorticoid receptor (Homo sapiens) (P04150 whole entry, looked up, the tested form may be a part): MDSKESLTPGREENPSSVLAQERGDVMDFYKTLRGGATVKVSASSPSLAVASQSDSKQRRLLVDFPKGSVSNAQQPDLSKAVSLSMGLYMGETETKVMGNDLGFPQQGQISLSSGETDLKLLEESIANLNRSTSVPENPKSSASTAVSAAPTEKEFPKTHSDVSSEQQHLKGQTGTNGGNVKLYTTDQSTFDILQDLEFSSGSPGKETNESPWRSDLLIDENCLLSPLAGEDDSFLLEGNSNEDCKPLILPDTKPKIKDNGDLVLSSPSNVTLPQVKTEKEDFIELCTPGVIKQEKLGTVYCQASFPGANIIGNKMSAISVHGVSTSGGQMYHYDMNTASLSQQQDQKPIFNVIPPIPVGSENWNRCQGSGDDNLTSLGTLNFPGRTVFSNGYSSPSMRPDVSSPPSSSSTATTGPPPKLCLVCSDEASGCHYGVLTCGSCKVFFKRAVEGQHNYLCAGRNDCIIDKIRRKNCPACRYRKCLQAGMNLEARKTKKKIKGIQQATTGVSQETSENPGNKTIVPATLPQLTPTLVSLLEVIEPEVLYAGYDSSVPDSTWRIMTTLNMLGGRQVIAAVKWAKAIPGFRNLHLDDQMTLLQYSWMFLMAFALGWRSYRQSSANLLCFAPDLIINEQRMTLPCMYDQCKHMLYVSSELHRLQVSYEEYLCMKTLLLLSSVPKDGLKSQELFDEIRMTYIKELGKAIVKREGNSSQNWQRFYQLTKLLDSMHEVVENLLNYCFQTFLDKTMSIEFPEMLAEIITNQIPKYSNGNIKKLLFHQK
Sequence of Cytochrome P450 1A2 (Homo sapiens) (P05177 whole entry, looked up): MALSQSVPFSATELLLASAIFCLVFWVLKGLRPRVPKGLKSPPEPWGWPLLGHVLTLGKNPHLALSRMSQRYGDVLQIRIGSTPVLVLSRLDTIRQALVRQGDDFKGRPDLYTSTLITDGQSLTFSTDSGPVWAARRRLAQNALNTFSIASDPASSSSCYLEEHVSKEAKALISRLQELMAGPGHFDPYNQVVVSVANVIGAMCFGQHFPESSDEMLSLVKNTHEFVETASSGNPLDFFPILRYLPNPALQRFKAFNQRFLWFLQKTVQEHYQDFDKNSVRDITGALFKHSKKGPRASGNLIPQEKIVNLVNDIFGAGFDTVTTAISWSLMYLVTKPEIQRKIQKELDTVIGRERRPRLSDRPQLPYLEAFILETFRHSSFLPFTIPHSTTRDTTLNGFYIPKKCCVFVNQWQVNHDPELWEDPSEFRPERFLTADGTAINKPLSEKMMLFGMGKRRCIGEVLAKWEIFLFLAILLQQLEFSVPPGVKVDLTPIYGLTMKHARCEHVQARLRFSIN
Sequence of Cytochrome P450 2C19 (Homo sapiens) (P33261 whole entry, looked up): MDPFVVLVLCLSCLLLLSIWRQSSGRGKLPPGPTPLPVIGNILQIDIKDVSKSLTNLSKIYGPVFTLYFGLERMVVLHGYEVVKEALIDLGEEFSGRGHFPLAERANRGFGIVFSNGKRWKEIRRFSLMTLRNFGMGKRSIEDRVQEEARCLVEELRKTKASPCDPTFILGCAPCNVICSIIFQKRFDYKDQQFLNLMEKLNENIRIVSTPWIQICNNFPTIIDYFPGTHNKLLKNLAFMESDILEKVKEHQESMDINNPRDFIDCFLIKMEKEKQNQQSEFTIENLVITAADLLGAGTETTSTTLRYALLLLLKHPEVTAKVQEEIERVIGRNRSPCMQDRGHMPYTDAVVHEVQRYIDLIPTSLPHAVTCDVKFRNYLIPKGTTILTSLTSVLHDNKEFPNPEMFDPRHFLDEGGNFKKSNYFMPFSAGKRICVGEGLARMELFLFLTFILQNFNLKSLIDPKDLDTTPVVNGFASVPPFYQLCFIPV

Consider `COc1ccc(NCc2c(O)ccc3ccccc23)cc1`, for which the Potency in assay [1] is above 11.4 µM; in [4], above 46 µM; in [5] it was above 9.22 µM. In assay [2], the activity change, negative = inhibition was -6.4%. In addition, the activity, negative = inhibition in assay [3] was -5.4%. The Potency entry in assay [6] and in assay [7] was “inactive” throughout.

On to `COc1ncc2nc(-c3ccc(Cl)cc3)c(=O)n(C[C@H]3CCCO3)c2n1`, for which the Potency in assay [1] is above 11.4 µM; in [8], 0.501 µM (active); in assay [4], above 9.22 µM; in assay [5], above 46 µM. Besides, the activity change, negative = inhibition in [9] is -7.47%. Besides, the activity, negative = inhibition in assay [3] was -9.41%. In addition, the Potency entry in assay [6] and in assay [7] was “inactive” throughout.

`CCCCNN`: the Potency is above 11.4 µM in assay [1], above 46 µM in [4] and above 9.22 µM in assay [5]. Besides, the activity change, negative = inhibition in assay [8] is -6.5% [at 2.29 µM]; in assay [9], 9.69%. In addition, in assay [3], the activity, negative = inhibition is 4.29%. Moreover, the Potency result in assay [6] and in [7] was “inactive” throughout.

On to `CC1(C)[C@@H]2CC[C@]1(C)[C@@H](OC(=O)/C=C\c1ccccc1)C2`, for which the Potency is above 11.4 µM in assay [1], above 46 µM in assay [4] and above 9.22 µM in assay [5]. Also, the activity change, negative = inhibition is -3.4% [at 2.29 µM] in assay [8] and -17.9% in [9]. Also, the activity, negative = inhibition in [3] is 21.7%. In addition, the Potency result in assay [6] and in assay [7] was “inactive” throughout.

For the compound `O=[N+]([O-])c1ccc([C@@H](Nc2ccccc2)c2ccc3cccnc3c2O)cc1`, the Potency is above 11.4 µM in assay [1], above 46 µM in [4], above 9.22 µM in assay [5] and 3.98 µM (active) in assay [10]. The activity change, negative = inhibition in [2] is -13.7%. The Potency result in [6] and in assay [7] was “inactive” each time.

As to `C[N+](C)(C)c1ccc([C@H](N)C(=O)O)cc1`, the values for the Potency in assay [1], in assay [4] and in assay [5] were above 11.4 µM, above 46 µM and above 9.22 µM, respectively. In addition, the Potency entry in assay [8], in assay [6] and in [7] was “inactive” in each case. For the same compound, the activity change, negative = inhibition in [9] was -21.6%. Also, the activity, negative = inhibition in [3] was 0.0481%.

Take `CC(C)[C@H](Sc1nc(N)nc2nc[nH]c12)C(=O)O`: the Potency was above 11.4 µM in [1], 0.316 µM (active) in assay [8], above 46 µM in assay [4] and above 9.22 µM in [5]. The activity change, negative = inhibition in [9] was 9.06%. For the same compound, in [3], the activity, negative = inhibition is 14.2%. Moreover, the Potency result in assay [6] and in [7] was “inactive” throughout.

As for `Cc1ccc(N=Nc2c(O)c3ccccc3[nH]c2=O)c(S(=O)(=O)N(C)C)c1`, the results for the Potency in assay [1], in assay [4] and in [5] were above 11.4 µM, above 46 µM and above 9.22 µM, respectively. Moreover, the activity change, negative = inhibition in [8] was -14.6% [at 2.29 µM]; in assay [9], 2.83%. In assay [3], the activity, negative = inhibition was 3.87%. In addition, the Potency entry in assay [6] and in assay [7] was “inactive” each time.

With `Cc1nnc(S(=O)(=O)c2ccc(N=Nc3c(N)nc(N)nc3N)cc2)s1`, the Potency in [1] is above 11.4 µM; in [4], above 46 µM; in assay [5], above 9.22 µM. Moreover, the activity change, negative = inhibition in assay [8] was -10.2% [at 2.29 µM]; in assay [9] it was 7.42%. Moreover, in assay [3], the activity, negative = inhibition was -3.59%. Also, the Potency result in assay [6] and in assay [7] was “inactive” each time.
